Experimental data from the supplement of paper PMC10849652.
Of roughly 7,900 targets only a part is listed; those with a hit were picked by preference. About 0.6% of all pairs of compound and target were hits.

Tests used:
Test in all cases: log2 fold change, soluble protein after heating vs DMSO (PISA); higher = thermal stabilisation; K562 cells, 10 uM, 30 min; active = over 0.2 and 3.5 SD of the protein, either way, in both replicates (recomputed)
[1] = compound: CC[C@@H]1C(=O)N(C)c2cnc(Nc3ccc(C(=O)NC4CCN(C)CC4)cc3OC)nc2N1C1CCCC1
Procedure, shortened: (§1)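 Aliquots of K562 cells (2×10^6 cells/mL) treated with 10 μM compound for 30 min were heated for 3 min over 48°C-58°C. After pooling and extraction in PBS with 0.5% NP-40 at 4°C, soluble protein from a 21,000xg, 90 min spin was quantified by TMTpro 16plex LC-MS/MS with channel sums equalised. Thermal stability is expressed against control samples, from duplicates, as a log2 fold change.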

[2] = compound: CC[C@@H]1C(=O)N(C)c2cnc(Nc3ccc(C(=O)N[C@H]4CC[C@H](N5CCN(CC6CC6)CC5)CC4)cc3OC)nc2N1C(C)C [volasertib]
Procedure, shortened: as §1

[3] = compound: CC[C@H](C)N1C=C(C2=C(C=C(C=C21)C3=CN=C(C=C3)N4CCNCC4)C(=O)NCC5=C(C=C(NC5=O)C)C)C
Procedure, shortened: as §1

[4] = compound: CC[C@H](C)[C@@H](C(=O)N[C@@H]([C@@H](C)O)C(=O)N[C@@H](CC(C)C)C(=O)[C@]1(CO1)C)NC(=O)[C@H]([C@@H](C)CC)N(C)C(=O)C [epoxomicin]
Procedure, shortened: as §1

[5] = compound: CCn1c(C(=O)N(C2CC2)C2CC2)cc2c3c(ncn3C)c(Nc3cc(C)n(C)n3)nc21
Procedure, shortened: as §1

[6] = compound: CCn1cc(-c2ccnc3[nH]c(-c4cccc(CN(C)C)c4)cc23)c(-c2ccc(NC(=O)N(C)C)cc2)n1
Procedure, shortened: as §1

[7] = compound: CN(C)CC(=O)Nc1ccc2[nH]c(=O)c3ccccc3c2c1
Procedure, shortened: as §1

[8] = compound: CN(CCOC1=CC=C(C=C1)C[C@H]2C(=O)NC(=O)S2)C3=CC=CC=N3 (racemic) [rosiglitazone]
Procedure, shortened: as §1

[9] = compound: CN1C2=C(C3=C1C(=O)N(N=C3)CC4=CC(=CC=C4)N)SC(=C2)S(=O)C
Procedure, shortened: as §1

[10] = compound: CN1CCC(CNc2ccc3ncc(-c4cccc(OC(F)(F)F)c4)n3n2)CC1
Procedure, shortened: as §1

[11] = compound: CN1CCN(CCOc2cc(OC3CCOCC3)c3c(Nc4c(Cl)ccc5c4OCO5)ncnc3c2)CC1 [saracatinib]
Procedure, shortened: as §1

[12] = compound: CN1CCN(c2nc(C3=C(c4c[nH]c5ccccc45)C(=O)NC3=O)c3ccccc3n2)CC1 [sotrastaurin]
Procedure, shortened: as §1

[13] = compound: CN1CC[C@H](c2c(O)cc(O)c3c(=O)cc(-c4ccccc4Cl)oc23)[C@H](O)C1 [alvocidib]
Procedure, shortened: as §1

[14] = compound: CN1CCc2c(c3ccccc3n2Cc2ccc(C(=O)NO)cc2)C1 [Tubastatin A]
Procedure, shortened: as §1

[15] = compound: CNC(=O)C1=CC=CC=C1NC2=NC(=NC=C2Cl)NC3=C(C=C(C=C3)N4CCOCC4)OC
Procedure, shortened: as §1

[16] = compound: CNC(=O)c1ccc(Nc2ncc(C(F)(F)F)c(NCc3nccnc3N(C)S(C)(=O)=O)n2)cc1 [defactinib]
Procedure, shortened: as §1

[17] = compound: CNCc1ccc(-c2[nH]c3cc(F)cc4c3c2CCNC4=O)cc1 [rucaparib]
Procedure, shortened: as §1

[18] = compound: CNc1nc(-c2ccc3c(N)n[nH]c3c2)cc(N2C[C@@H](C(=O)NC3CCCCC3)CC[C@H]2C)n1
Procedure, shortened: as §1

[19] = compound: COC(=O)N[C@@H](C)CNc1nccc(-c2cn(C(C)C)nc2-c2cc(Cl)cc(NS(C)(=O)=O)c2F)n1 [encorafenib]
Procedure, shortened: as §1

[20] = compound: COC(=O)[C@H](CCSC)NC(=O)C1=C(C=C(C=C1)NC[C@H](CS)N)C2=CC=CC=C2
Procedure, shortened: as §1

Measured: log2 fold change

DNAAF2 (UniProt Q9NVR5)
active: [10] -0.279
inactive: [1] 0.11 | [2] -0.113 | [3] -0.031 | [4] -0.012 | [5] 0.029 | [6] 0.095 | [7] 0 | [8] -0.06 | [9] 0.042 | [11] 0.048 | [12] 0 | [13] -0.065 | [14] -0.042 | [15] 0.01 | [16] -0.142 | [17] 0.031 | [18] -0.033 | [19] 0.026 | [20] 0.043

CYP51A1 (UniProt Q16850)
Chain of UniProt Q16850 (Q16850 whole entry, looked up): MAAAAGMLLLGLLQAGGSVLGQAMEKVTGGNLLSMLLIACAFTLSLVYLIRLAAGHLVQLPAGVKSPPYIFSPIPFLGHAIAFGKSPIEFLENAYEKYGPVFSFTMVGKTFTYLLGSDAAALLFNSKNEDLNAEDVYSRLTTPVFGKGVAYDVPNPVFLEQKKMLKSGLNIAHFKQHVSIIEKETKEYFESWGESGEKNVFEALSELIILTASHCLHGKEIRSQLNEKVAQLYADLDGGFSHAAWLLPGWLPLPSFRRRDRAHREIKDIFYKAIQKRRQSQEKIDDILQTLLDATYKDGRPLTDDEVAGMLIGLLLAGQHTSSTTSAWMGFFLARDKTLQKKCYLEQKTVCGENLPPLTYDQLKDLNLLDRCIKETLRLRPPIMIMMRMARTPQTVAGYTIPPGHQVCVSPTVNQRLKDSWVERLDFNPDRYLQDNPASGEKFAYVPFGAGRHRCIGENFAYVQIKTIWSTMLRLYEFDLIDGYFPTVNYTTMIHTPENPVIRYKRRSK
inactive: [1] 0.019 | [2] 0.132 | [3] 0.052 | [4] -0.061 | [5] 0.058 | [6] 0.015 | [7] 0.015 | [8] -0.056 | [9] 0.072 | [11] -0.072 | [12] -0.029 | [13] 0.027 | [14] -0.024 | [15] 0.065 | [16] 0 | [17] 0.162 | [18] 0.212 | [19] 0.029 | [20] -0.135
active: [10] -0.331

DMAC1 (UniProt Q96GE9)
Chain of UniProt Q96GE9 (Q96GE9 whole entry, looked up): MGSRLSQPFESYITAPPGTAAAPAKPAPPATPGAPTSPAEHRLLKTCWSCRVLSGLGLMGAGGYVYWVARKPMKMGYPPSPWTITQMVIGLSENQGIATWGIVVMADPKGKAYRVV
active: [11] -0.509
inactive: [1] 0.269 | [2] 0.016 | [3] -0.038 | [4] -0.084 | [5] 0.057 | [6] -0.041 | [7] 0.001 | [8] -0.025 | [9] -0.007 | [10] 0.015 | [12] 0 | [13] -0.003 | [14] 0.031 | [15] -0.077 | [16] -0.048 | [17] -0.124 | [18] 0.005 | [19] -0.105 | [20] -0.019

EEA1 (UniProt Q15075)
Chain of UniProt Q15075 (Q15075 whole entry, looked up): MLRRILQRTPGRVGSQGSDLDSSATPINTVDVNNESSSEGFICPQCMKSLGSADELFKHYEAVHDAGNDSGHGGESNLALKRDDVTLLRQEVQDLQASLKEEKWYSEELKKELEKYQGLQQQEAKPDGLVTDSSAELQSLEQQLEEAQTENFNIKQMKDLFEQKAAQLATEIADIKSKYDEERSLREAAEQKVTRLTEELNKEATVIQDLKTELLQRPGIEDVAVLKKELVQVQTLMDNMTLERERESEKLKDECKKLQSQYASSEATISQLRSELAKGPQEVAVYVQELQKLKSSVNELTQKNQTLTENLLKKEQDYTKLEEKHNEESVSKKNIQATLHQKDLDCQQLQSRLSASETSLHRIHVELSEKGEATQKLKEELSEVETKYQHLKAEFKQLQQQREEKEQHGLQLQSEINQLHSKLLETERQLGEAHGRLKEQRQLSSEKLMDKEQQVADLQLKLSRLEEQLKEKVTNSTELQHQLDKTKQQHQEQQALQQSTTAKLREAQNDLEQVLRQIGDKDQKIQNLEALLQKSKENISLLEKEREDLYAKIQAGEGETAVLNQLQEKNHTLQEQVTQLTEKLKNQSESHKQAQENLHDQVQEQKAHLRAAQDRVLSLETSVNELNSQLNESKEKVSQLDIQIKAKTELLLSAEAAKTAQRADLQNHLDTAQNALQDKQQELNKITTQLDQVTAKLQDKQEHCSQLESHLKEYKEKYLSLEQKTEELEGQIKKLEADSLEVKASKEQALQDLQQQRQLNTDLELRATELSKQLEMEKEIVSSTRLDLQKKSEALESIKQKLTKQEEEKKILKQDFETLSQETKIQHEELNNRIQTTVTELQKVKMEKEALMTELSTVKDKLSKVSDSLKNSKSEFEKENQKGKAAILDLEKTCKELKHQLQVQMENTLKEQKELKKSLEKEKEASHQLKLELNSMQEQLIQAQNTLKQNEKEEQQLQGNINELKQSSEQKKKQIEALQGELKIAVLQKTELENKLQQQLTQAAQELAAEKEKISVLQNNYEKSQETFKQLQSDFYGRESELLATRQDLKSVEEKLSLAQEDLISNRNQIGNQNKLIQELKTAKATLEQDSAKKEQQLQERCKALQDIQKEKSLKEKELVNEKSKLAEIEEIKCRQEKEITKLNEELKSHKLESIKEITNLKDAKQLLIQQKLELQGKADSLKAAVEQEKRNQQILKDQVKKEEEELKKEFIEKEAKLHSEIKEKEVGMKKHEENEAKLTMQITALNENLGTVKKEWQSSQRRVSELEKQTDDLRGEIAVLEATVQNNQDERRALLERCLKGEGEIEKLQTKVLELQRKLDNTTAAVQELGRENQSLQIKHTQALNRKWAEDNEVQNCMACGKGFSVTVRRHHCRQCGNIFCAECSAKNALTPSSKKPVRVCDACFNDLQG
inactive: [1] 0.036 | [2] 0.031 | [3] -0.024 | [4] 0.017 | [5] -0.002 | [6] 0.019 | [7] -0.038 | [8] -0.014 | [9] -0.023 | [10] 0.001 | [11] 0.07 | [12] 0.013 | [13] 0.013 | [14] -0.014 | [15] -0.014 | [16] -0.033 | [17] -0.035 | [18] -0.026 | [19] -0.047 | [20] 0.007

CTSZ (UniProt Q9UBR2)
Chain of UniProt Q9UBR2 (Q9UBR2 whole entry, looked up): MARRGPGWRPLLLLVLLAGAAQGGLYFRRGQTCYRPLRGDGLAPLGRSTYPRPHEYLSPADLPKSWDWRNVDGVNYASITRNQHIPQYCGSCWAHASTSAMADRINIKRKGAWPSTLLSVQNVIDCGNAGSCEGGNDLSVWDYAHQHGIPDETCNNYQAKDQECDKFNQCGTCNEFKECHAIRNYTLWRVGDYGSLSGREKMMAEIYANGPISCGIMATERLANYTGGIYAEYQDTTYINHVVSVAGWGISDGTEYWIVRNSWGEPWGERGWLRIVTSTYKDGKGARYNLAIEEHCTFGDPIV
inactive: [3] -0.058 | [4] 0.02 | [5] 0.022 | [6] 0 | [7] -0.026 | [8] -0.028 | [9] -0.087 | [11] 0.025 | [12] 0.079 | [13] -0.008 | [14] -0.056 | [15] 0.005 | [16] 0 | [17] -0.098 | [18] 0.012 | [19] -0.012 | [20] 0.027
active: [1] -0.954 | [2] -1.54 | [10] -0.843

DPP8 (UniProt Q6V1X1)
Chain of UniProt Q6V1X1 (Q6V1X1 whole entry, looked up): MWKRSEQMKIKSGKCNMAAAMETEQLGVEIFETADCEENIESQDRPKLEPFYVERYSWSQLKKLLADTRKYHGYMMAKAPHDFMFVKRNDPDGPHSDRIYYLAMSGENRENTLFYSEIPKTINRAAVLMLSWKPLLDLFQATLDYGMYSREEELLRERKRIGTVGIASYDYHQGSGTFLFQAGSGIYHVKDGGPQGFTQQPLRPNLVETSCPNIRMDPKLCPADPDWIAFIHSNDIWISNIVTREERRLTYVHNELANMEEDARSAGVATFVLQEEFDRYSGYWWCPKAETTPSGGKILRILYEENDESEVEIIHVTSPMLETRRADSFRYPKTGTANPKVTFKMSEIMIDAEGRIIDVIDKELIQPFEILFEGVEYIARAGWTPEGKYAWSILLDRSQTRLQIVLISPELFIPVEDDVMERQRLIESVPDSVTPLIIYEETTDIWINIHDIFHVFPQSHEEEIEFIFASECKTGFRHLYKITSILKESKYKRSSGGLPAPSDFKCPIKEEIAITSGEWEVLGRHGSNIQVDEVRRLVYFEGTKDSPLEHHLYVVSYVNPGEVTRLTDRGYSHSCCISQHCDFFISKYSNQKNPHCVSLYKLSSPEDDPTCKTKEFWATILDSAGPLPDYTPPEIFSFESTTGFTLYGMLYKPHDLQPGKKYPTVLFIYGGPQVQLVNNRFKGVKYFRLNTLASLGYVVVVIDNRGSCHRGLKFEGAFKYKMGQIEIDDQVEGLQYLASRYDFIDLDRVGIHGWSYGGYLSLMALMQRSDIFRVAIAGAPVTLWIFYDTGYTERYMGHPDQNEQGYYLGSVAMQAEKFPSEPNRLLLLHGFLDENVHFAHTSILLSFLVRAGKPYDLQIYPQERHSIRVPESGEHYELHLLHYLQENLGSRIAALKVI
active: [17] -0.572
inactive: [1] 0.143 | [2] 0.007 | [3] -0.025 | [4] -0.045 | [5] 0.019 | [6] 0.002 | [7] -0.057 | [8] 0.02 | [9] -0.047 | [10] -0.106 | [11] -0.002 | [12] 0.175 | [13] 0.024 | [14] 0.003 | [15] -0.044 | [16] 0.082 | [18] -0.021 | [19] 0.026 | [20] 0.058

FADS3 (UniProt Q9Y5Q0)
inactive: [1] -0.02 | [2] 0.095 | [3] 0.013 | [4] -0.016 | [5] 0.046 | [6] -0.116 | [7] -0.05 | [8] -0.019 | [9] -0.13 | [10] -0.231 | [11] 0.035 | [12] 0.037 | [13] -0.051 | [14] -0.061 | [15] 0.026 | [16] 0.048 | [17] 0.024 | [18] -0.079 | [19] 0.02 | [20] 0.026

DTWD1 (UniProt Q8N5C7)
Chain of UniProt Q8N5C7 (Q8N5C7 whole entry, looked up): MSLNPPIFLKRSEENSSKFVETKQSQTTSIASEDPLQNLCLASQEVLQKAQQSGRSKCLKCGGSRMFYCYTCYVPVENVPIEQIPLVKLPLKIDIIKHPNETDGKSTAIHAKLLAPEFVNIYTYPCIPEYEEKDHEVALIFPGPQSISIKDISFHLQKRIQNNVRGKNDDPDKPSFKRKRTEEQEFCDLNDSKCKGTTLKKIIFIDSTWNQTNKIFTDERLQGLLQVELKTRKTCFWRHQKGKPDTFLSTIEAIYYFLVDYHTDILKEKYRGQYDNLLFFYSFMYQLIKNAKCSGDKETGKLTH
inactive: [1] -0.081 | [2] -0.196 | [3] -0.07 | [4] -0.054 | [5] 0.018 | [6] -0.033 | [7] 0.036 | [8] 0.057 | [9] -0.046 | [10] 0.089 | [11] 0.007 | [12] -0.02 | [13] -0.122 | [14] -0.014 | [15] 0.007 | [16] -0.03 | [17] 0.011 | [18] 0.152 | [19] 0.051 | [20] -0.143

ERCC6 (UniProt Q03468)
inactive: [1] 0.072 | [2] -0.135 | [3] -0.06 | [4] 0.015 | [5] 0.074 | [6] -0.091 | [7] 0.004 | [8] -0.221 | [9] -0.009 | [10] 0.08 | [11] -0.006 | [12] 0.169 | [13] -0.04 | [14] -0.093 | [15] 0.126 | [16] 0.016 | [17] 0 | [18] -0.085 | [19] -0.088 | [20] 0.055

DEGS1 (UniProt O15121)
inactive: [1] 0.061 | [2] -0.02 | [3] 0.012 | [4] -0.037 | [5] -0.028 | [6] -0.168 | [7] 0.068 | [8] -0.041 | [9] -0.1 | [10] 0.019 | [11] 0.088 | [12] -0.022 | [13] 0.036 | [15] 0.046 | [16] -0.18 | [17] 0.002 | [18] 0.029 | [19] 0.002 | [20] 0.106
active: [14] -0.521

DBT (UniProt P11182)
Chain of UniProt P11182 (P11182 whole entry, looked up): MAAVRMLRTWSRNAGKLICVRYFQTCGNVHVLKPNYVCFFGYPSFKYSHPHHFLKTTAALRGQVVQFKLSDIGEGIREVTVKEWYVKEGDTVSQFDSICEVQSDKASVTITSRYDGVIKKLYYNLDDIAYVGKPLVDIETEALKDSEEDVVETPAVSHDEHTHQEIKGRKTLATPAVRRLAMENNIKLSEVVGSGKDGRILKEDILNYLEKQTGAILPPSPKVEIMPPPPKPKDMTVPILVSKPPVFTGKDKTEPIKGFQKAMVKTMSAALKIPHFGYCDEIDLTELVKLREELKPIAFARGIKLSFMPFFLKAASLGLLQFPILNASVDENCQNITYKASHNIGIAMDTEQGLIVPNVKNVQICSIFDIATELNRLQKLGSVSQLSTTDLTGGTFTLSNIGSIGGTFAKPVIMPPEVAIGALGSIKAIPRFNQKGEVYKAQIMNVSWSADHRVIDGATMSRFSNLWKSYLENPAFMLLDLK
inactive: [1] 0.068 | [2] 0.009 | [3] -0.01 | [4] -0.022 | [5] -0.018 | [6] -0.001 | [7] -0.14 | [8] -0.025 | [9] 0.015 | [10] 0.045 | [11] -0.012 | [12] 0.025 | [13] 0.009 | [14] -0.072 | [15] 0.048 | [16] 0.071 | [17] 0.089 | [18] -0.03 | [19] 0.046 | [20] -0.013

EIF4G1 isoform 8 (UniProt Q04637)
inactive: [1] -0.114 | [2] -0.487 | [3] 0.174 | [4] 0.016 | [5] -0.076 | [6] 0.005 | [7] 0.031 | [8] 0.047 | [9] 0.181 | [10] -0.425 | [11] -0.08 | [12] -0.36 | [13] 0.021 | [14] 0.034 | [15] -0.067 | [16] 0.008 | [17] 0.197 | [18] -0.017 | [19] 0.092 | [20] -0.05

ESS2 (UniProt Q96DF8)
inactive: [1] -0.025 | [3] -0.077 | [4] -0.012 | [5] 0.026 | [6] 0.036 | [7] -0.032 | [8] -0.008 | [9] 0.024 | [10] -0.012 | [11] 0.041 | [12] -0.025 | [13] 0.113 | [14] -0.055 | [15] -0.038 | [16] 0 | [17] -0.013 | [18] -0.142 | [19] -0.012 | [20] 0.01
active: [2] -0.245

CUX1 isoform 2 (UniProt Q13948)
inactive: [1] -0.055 | [2] -0.188 | [3] 0 | [4] -0.002 | [5] -0.112 | [6] 0.043 | [7] 0.317 | [8] 0.033 | [9] 0.016 | [10] 0.055 | [11] -0.065 | [12] -0.012 | [13] -0.07 | [14] 0.006 | [15] 0.03 | [16] -0.049 | [17] 0.061 | [18] 0.048 | [19] 0.056 | [20] -0.062

DLD (UniProt P09622)
Chain of UniProt P09622 (P09622 whole entry, looked up): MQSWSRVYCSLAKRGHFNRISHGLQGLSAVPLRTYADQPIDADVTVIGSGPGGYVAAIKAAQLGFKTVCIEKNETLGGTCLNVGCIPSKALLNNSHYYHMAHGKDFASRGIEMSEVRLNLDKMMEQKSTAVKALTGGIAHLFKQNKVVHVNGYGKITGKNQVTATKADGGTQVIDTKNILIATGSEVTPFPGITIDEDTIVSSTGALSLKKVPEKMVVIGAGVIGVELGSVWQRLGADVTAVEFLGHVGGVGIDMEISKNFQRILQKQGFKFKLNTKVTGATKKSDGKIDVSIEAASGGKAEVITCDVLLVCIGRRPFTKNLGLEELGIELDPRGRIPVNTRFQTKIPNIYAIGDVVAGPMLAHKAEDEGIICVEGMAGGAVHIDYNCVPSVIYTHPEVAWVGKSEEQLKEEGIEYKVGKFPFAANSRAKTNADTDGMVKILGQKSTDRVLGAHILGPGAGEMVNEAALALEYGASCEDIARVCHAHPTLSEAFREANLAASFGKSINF
inactive: [1] 0.043 | [2] 0.143 | [3] -0.028 | [4] -0.015 | [5] 0.049 | [6] -0.007 | [7] -0.012 | [8] -0.008 | [9] -0.035 | [10] -0.118 | [11] 0.055 | [12] 0.015 | [13] 0.026 | [14] -0.029 | [15] 0.008 | [16] 0.01 | [17] -0.041 | [18] -0.023 | [19] -0.011 | [20] 0.047

E2F4 (UniProt Q16254)
Chain of UniProt Q16254 (Q16254 whole entry, looked up): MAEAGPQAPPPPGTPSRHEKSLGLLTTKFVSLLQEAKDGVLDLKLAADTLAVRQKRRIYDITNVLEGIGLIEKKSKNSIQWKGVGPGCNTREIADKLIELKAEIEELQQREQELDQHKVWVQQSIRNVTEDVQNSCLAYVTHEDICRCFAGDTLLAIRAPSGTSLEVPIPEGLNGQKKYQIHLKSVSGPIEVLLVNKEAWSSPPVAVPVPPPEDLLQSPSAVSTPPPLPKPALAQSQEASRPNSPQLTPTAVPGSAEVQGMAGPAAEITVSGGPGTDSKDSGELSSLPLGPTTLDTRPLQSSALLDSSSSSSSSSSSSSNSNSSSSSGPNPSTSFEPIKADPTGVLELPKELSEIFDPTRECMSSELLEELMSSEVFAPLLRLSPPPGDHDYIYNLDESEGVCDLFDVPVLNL
active: [10] -0.245
inactive: [1] -0.057 | [2] -0.139 | [3] 0.036 | [4] -0.008 | [5] -0.017 | [6] -0.025 | [7] -0.024 | [8] 0.056 | [9] 0.009 | [11] -0.012 | [12] -0.056 | [13] -0.134 | [14] 0.028 | [15] -0.045 | [16] -0.122 | [17] -0.025 | [18] -0.02 | [19] -0.002 | [20] -0.042
